Results on six compounds are retold here after PubChem BioAssay (NCATS).

Each structure is given as a SMILES string. Records with an inconclusive call do not appear. Activity calls are given as the source filed them. Unless noted, the call rests on the fitted dose curve.

Assay [1] has as its target Peroxisome proliferator-activated receptor delta (Homo sapiens) (UniProt Q03181). The assay can be described thus: qHTS assay for small molecule agonists of peroxisome proliferator-activated receptor delta signaling (AID 588534).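 Further: 0% = DMSO basal wells and 100% = positive control agonist at 10 µM.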 An outline of the steps:
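Cells carrying a PPAR-delta beta-lactamase reporter were treated with compounds for 18 h at 37 °C in agonist mode. CCF4 fluorescence was read after 2 h; EC50 and efficacy from Hill fits.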

The nature of assay [2]: qHTS assay for small molecule antagonists of peroxisome proliferator-activated receptor delta signaling (AID 588535; active means well fitted inhibition curve with a large enough effect in the signal ratio, with a control signal flat, not every such curve was filed as active; the % refers to the signal ratio;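 on max response: cells co-treated with a PPAR-delta agonist as stimulator during compound exposure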). Conditions: HEK293T PPARd-UAS-bla, beta-lactamase FRET ratio, 18 h; 460 nm channel. The gist of the method:
(§1)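 HEK293T PPAR-delta-UAS-bla cells, 4000/well, 2% charcoal/dextran FBS; 5 h 37 C; cpd titration; 18 h 37 C; CCF4 2 h RT; FI 460/530 nm; Hill fit → IC50, efficacy.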
(In qHTS, concentration-response curves come from the screen itself.)

Assay [3] addresses Peroxisome proliferator-activated receptor delta (Homo sapiens) (UniProt Q03181). Described as above. The gist of the method:
as §1

Assay [4] concerns the target Vitamin D3 receptor (Homo sapiens) (UniProt P11473). Briefly: qHTS assay for small molecule agonists of vitamin D receptor signaling (AID 588543).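 Further: 0% = DMSO basal and 100% = reference agonist control.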 An outline of the steps:
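Reporter cells (HEK293T, VDR-UAS-bla) were seeded in medium with 2% charcoal-stripped serum and incubated 5 h, then compounds in concentration series were added for 16 h at 37 °C. Stimulation was scaled between DMSO basal and 50 nM 1α,25-dihydroxyvitamin D3.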

The target in assay [5] is Retinoic acid receptor RXR-alpha (Homo sapiens) (UniProt P19793). Briefly: qHTS assay for small molecule agonists of retinoid X receptor alpha signaling (AID 588544).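 Further: 0% = DMSO basal wells and 100% = reference agonist.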
Chain of Retinoic acid receptor RXR-alpha (Homo sapiens) (P19793 whole entry, looked up): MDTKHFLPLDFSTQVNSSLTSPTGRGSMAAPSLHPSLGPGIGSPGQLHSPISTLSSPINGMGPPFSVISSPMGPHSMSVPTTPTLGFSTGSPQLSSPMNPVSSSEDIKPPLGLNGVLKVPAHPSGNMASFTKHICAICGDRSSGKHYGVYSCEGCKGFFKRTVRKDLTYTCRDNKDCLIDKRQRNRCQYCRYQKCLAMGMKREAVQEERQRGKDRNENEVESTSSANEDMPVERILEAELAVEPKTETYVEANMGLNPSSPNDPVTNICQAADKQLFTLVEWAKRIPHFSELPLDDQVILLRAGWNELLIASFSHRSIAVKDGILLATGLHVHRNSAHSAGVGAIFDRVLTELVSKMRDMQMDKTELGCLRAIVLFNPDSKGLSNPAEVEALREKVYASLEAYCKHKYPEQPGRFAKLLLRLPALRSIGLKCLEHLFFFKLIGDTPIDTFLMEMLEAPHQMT
In assay [6] the target is Thyroid hormone receptor beta (Homo sapiens) (UniProt P10828). Briefly: qHTS assay for small molecule agonists of thyroid hormone receptor beta signaling (AID 588545).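 Further: 0% = DMSO only and 100% = 10 nM T3.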 The gist of the method:
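Beta-lactamase reporter activity under TR response element control is measured in HEK 293 cells after 18 hrs compound exposure. Signal is ratiometric CCF4 fluorescence, 460/530 nm.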

Assay [7] is described as follows: qHTS assay for small molecule antagonists of retinoid X receptor alpha signaling (AID 588546; active means well fitted inhibition curve with a large enough effect in the signal ratio, with a control signal flat, not every such curve was filed as active; the % refers to the signal ratio; further: potency means the concentration at half of the fitted maximal effect;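 on max response: cells stimulated with 9-cis-retinoic acid as agonist; on the % scale 0 is the no-effect control and ±100 the full control effect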). The settings on record: HEK293T RXRa-UAS-bla, beta-lactamase ratio, antagonist mode; measured here: W530 green channel, cytotoxicity proxy. The gist of the method:
(§2)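 Beta-lactamase reporter inhibition, read as CCF4 fluorescence ratio (ex 405, em 460/530 nm) after 2 h at RT. HEK293T UAS-bla cells, 2500/well, were stimulated with 9-cis-RA at 500 or 100 nM final alongside test compound for 18 h at 37 C.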

In assay [8] the target is Retinoic acid receptor RXR-alpha (Homo sapiens) (UniProt P19793). Described as above. Conditions: HEK293T RXRa-UAS-bla, beta-lactamase ratio, antagonist mode. The gist of the method:
as §2

A short description of assay [9]: qHTS assay for small molecule agonists of the antioxidant response element (ARE) signaling pathway (AID 651741; active means well fitted activation curve with a large enough effect in the signal ratio; the % refers to the signal ratio; further: potency means the concentration at half of the fitted maximal effect; on activation: % of control where 0% means no effect). The gist of the method:
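Quantitative HTS in HepG2 cells stably expressing an ARE-beta-lactamase reporter; 16 h compound exposure at 37 C, followed by 2 h room-temperature incubation with LiveBLAzer B/G FRET substrate and fluorescence measurement.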

Assay [10] is described as follows: qHTS assay for environmental chemicals that activate the Aryl hydrocarbon Receptor (AhR) signaling pathway (AID 651777; active means well fitted curve in the direction sought with a large enough effect; an effect the other way counts as inactive or inconclusive; further: % of control where 0% means no effect; nearly all actives have a fitted effect of over 15% in size). The settings on record: 1A2-DRE human hepatoma cells, luciferase, 24 h; activation: stronger effect = higher value. An outline of the steps: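 Luminescence (One-Glo, 30 min, room temperature) reports AhR-driven luciferase in stably transfected human hepatoma cells bearing DRE and CYP1A2 promoter. Cells (1,200/well) were treated with compound for 24 hr at 37 C in qHTS format.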

For assay [11], the target named is Peroxisome proliferator-activated receptor alpha (Homo sapiens) (UniProt Q07869). Briefly: qHTS assay for small molecule agonists of the peroxisome proliferator-activated receptor alpha (PPARalpha) signaling pathway (AID 651778; active means well fitted curve in the direction sought with a large enough effect; an effect the other way counts as inactive or inconclusive; further: % of control where 0% means no effect). Conditions: PathHunter PPARalpha complementation, chemiluminescence, 6 h; max response: stronger effect = higher value. An outline of the steps: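 Chemiluminescence from complemented enzyme reported PPARalpha activation in cells after 6 hr of compound treatment at 37 C. The detection reagent was incubated for 60 min at room temperature, and compounds were scored as agonists.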
Chain of Peroxisome proliferator-activated receptor alpha (Homo sapiens) (Q07869 whole entry, looked up): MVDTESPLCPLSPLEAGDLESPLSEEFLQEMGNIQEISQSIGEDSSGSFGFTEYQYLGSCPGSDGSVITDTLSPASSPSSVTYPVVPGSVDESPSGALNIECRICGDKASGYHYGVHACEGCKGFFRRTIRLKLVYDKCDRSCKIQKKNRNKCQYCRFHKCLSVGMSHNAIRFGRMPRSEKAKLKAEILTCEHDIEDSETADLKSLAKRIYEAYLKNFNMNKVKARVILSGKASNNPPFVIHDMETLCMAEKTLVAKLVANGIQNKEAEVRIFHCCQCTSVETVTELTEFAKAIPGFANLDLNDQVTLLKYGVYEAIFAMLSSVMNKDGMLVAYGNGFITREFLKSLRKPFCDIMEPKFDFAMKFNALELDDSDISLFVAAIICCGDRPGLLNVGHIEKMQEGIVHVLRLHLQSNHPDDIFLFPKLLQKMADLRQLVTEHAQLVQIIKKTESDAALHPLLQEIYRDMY

Assay [12] is described as follows: qHTS assay for small molecule agonists of the antioxidant response element (ARE) signaling pathway measured by Nrf2-dependant transcriptional activity (AID 720636; active means well fitted curve in the direction sought with a large enough effect in the repeat runs; an effect the other way counts as inactive or inconclusive; further: potency means the concentration at half of the fitted maximal effect; on activation: % of control where 0% means no effect). The gist of the method:
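Nrf2-dependent transcription read as ONE-Glo luciferase signal from ARE-luc HepG2 reporter cells after 16 hr compound treatment at 37 C, 5% CO2, in assay medium with 1% dialyzed FBS.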

Assay [13] in a line: qHTS assay for small molecule agonists of the antioxidant response element (ARE) signaling pathway measured by Nrf2-dependant transcriptional activity - cell viability counter screen (AID 720653; active means well fitted curve in the direction sought with a large enough effect in the repeat runs; an effect the other way counts as inactive or inconclusive; further: on the % scale 0 is the no-effect control and ±100 the full control effect). The settings on record: ARE-bla HepG2 viability, CellTiter-Glo ATP luminescence, 16 h; max response: stronger effect = lower value. An outline of the steps: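 Cytotoxicity counter screen: intracellular ATP quantified by CellTiter-Glo luminescence in the same ARE-bla HepG2 plates, after 16 h compound exposure and a 2 h beta-lactamase substrate step.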

For assay [14], the target named is Thyroid hormone receptor beta (Homo sapiens) (UniProt P10828). The assay can be described thus: qHTS assay for small molecule antagonists of thyroid hormone receptor beta signaling (AID 588547; active means well fitted inhibition curve with a large enough effect in the signal ratio, with a control signal flat, not every such curve was filed as active; the % refers to the signal ratio;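 further: cells stimulated with 0.4 nM T3 agonist during compound exposure; series mostly up to about 77 µM; on the % scale 0 is the no-effect control and ±100 the full control effect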). The settings on record: TR-UAS-bla HEK293, beta-lactamase ratio, antagonist mode, 18 h. An outline of the steps: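 Inhibition of T3-driven (0.4nM final) beta-lactamase reporter activity was measured over 0.59 nM to 92 uM compound after 18 h at 37 C. The cells were GripTite HEK293 TR-UAS-bla in charcoal/dextran-stripped serum, with CCF4 ratio read-out and IC50 from Hill fits.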
Chain of Thyroid hormone receptor beta (Homo sapiens) (P10828 whole entry, looked up): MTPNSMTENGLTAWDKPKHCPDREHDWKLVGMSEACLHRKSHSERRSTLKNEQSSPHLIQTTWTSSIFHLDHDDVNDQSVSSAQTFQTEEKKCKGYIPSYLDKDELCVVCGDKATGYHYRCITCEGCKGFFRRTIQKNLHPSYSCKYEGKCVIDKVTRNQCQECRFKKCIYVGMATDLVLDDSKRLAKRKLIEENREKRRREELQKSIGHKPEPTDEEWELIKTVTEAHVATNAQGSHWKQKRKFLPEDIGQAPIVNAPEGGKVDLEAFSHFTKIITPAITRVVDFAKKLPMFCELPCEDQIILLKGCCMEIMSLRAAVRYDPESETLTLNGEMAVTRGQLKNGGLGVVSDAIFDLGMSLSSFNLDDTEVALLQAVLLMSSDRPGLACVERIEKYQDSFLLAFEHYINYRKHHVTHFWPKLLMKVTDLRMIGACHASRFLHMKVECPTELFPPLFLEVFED

Assay [15] in a line: qHTS assay for small molecule activators of the p53 signaling pathway (AID 651743; active means well fitted activation curve with a large enough effect in the signal ratio, not every such curve was filed as active; the % refers to the signal ratio; further: series mostly up to about 92 µM; % of control where 0% means no effect). The settings on record: HCT-116 p53RE-bla, beta-lactamase FRET ratio, 16 h; activation: stronger effect = higher value. The gist of the method: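 Read-out is fluorescence intensity from the LiveBLAzer B/G FRET substrate, added for 2 hours at room temperature after HCT-116 p53RE-bla cells had been incubated with compounds for 16 hours at 37 C.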

Assay [16] can be described thus: qHTS assay for cell viability of the p53RE-bla HCT-116 cell line (AID 743292; active means well fitted curve in the direction sought with a large enough effect; an effect the other way counts as inactive or inconclusive; further: on the % scale 0 is the no-effect control and ±100 the full control effect; nearly all actives have a fitted effect of over 55% in size). An outline of the steps:
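ATP-based luminescent viability (CellTiter-Glo, 30 min RT) after 16 h compound treatment at 37 C of p53RE-bla HCT-116 cells, seeded at 4,000 cells/well and rested 5 h before dosing.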

Assay [17] has as its target Nuclear receptor subfamily 1 group I member 2 (Rattus norvegicus) (UniProt Q9R1A7). The assay can be described thus: qHTS assay for small molecule activators of the rat pregnane X receptor (rPXR) signaling pathway (AID 651751; call rule not given here; further: 0% is about no effect). The settings on record: rPXR reporter cells, luciferase (One-Glo), 24 h.
A short description of assay [18]: qHTS assay for cell viability of HEK293 cells (AID 743288; active means well fitted curve in the direction sought with a large enough effect; an effect the other way counts as inactive or inconclusive; further: nearly all actives have a fitted effect of over 50% in size; further: potency means the concentration at half of the fitted maximal effect). The settings on record: ATP luminescence (CellTiter-Glo), 18 h; max response: stronger effect = lower value. An outline of the steps: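 HEK293 parental, 2,000 cells/well; ≥5 h pre-incubation 37 C; pintool compound addition; 18 h, 37 C; CellTiter-Glo 30 min RT; luminescence read.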
Assay [19] concerns the target Bile acid receptor (Homo sapiens) (UniProt Q96RI1). Briefly: qHTS assay for small molecule antagonists of farnesoid X receptor signaling (AID 588526). Further: on the % scale 0 is the no-effect control and ±100 the full control effect. An outline of the steps: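 Beta-lactamase reporter antagonist mode: HEK293T FXR-UAS-bla cells, titrated compound, CDCA stimulation, 16 h 37 C, CCF4 dye 2 h RT. Data normalized to CDCA 50 uM and DMSO; Hill-fit IC50.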

For assay [20] the target is unchanged. Briefly: qHTS assay for small molecule agonists of farnesoid X receptor signaling (AID 588527).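 Further: series mostly up to about 77 µM; 0% = vehicle basal and 100% = reference agonist.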 Conditions: HEK293T FXR-UAS-bla, beta-lactamase ratio, 16 h; activation: stronger effect = higher value. The gist of the method: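 Quantitative HTS used FXR-UAS-bla HEK293T cells with 16 h compound incubation at 37 C. EC50 values came from concentration-response curves normalized to chenodeoxycholic acid.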

Chain of Peroxisome proliferator-activated receptor delta (Homo sapiens) (Q03181 whole entry, looked up): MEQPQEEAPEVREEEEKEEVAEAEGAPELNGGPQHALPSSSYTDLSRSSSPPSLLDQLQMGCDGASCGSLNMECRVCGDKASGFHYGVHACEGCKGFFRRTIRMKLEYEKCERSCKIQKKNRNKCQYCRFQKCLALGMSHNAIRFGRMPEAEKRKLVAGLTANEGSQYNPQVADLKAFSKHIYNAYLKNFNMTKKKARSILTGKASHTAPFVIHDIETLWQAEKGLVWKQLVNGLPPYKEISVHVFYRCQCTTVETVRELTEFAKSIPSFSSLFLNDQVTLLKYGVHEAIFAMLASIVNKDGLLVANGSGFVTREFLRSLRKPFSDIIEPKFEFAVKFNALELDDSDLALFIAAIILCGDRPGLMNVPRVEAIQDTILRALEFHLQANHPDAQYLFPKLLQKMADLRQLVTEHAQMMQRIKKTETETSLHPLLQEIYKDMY
Chain of Bile acid receptor (Homo sapiens) (Q96RI1 whole entry, looked up): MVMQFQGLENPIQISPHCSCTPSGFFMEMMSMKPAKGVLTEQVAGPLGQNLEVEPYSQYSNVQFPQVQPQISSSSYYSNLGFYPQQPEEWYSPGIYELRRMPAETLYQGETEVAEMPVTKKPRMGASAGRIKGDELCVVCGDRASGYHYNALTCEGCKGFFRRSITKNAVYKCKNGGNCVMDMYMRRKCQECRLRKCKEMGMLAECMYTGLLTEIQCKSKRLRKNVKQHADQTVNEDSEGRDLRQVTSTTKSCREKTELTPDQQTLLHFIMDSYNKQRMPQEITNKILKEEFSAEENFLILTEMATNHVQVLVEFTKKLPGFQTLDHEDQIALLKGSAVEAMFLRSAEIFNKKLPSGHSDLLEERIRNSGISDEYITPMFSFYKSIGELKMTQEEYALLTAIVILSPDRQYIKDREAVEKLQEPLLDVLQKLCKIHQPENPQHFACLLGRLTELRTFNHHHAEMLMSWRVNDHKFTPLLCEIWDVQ
Chain of Nuclear receptor subfamily 1 group I member 2 (Rattus norvegicus) (Q9R1A7 whole entry, looked up): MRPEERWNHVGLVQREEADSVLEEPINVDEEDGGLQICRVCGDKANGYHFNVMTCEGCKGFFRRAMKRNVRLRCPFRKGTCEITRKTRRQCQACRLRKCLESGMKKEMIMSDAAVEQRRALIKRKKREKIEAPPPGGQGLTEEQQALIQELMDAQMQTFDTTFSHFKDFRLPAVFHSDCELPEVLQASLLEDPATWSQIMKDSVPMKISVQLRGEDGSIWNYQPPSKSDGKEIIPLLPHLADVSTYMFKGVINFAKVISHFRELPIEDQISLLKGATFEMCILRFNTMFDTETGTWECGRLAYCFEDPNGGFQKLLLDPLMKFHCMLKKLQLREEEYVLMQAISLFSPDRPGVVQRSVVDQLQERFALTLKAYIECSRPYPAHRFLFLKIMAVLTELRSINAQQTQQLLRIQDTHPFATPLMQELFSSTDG
Chain of Vitamin D3 receptor (Homo sapiens) (P11473 whole entry, looked up): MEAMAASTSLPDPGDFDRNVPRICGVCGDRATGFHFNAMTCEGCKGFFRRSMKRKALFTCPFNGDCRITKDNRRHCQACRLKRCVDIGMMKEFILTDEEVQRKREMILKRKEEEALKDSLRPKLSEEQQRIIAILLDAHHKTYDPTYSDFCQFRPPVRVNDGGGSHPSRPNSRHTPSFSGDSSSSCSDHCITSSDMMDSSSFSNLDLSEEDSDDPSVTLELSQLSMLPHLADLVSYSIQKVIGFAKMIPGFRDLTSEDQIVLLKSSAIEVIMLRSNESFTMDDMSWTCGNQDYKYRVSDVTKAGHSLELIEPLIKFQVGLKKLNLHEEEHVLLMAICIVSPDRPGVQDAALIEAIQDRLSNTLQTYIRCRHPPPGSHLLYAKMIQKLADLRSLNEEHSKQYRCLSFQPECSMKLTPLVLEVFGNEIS

Regarding `Cc1ccccc1CO[C@@H]1C[C@@]2(C(C)C)CC[C@]1(C)O2`, the compound was called inactive in assay [1] and in [4]. Besides, the max response in [2] was 49.2%; in assay [7] it was 0.789%; in assay [8], -22.7% (inactive); in [11], 5.16% (inactive); in assay [13], 1.88% (inactive). In addition, the Potency entry in assay [3], in assay [5], in assay [6], in [9] and in assay [12] was “inactive” in each case. The activation in [10] is 0.466% (inactive).
For the compound `C[N+]1(C)CCCCC1`, the call in [1] and in assay [4] was inactive. Besides, the max response in [2] is -14.2%; in assay [7] it was -2.65%; in assay [8], 0.987% (inactive); in assay [11], -0.937% (inactive); in assay [13] it was 4.82% (inactive); in [17] it was 3.55% (inactive). Besides, the Potency result in assay [3], in assay [5], in [6], in assay [12] and in assay [16] was “inactive” in each case. Also, the activity change % (negative = inhibition) in assay [14] is 2.54% (inactive). Also, the activation in assay [15] is 0.854% (inactive); in assay [10] it was 0.858% (inactive).
Consider `C=CC(=O)OCC(CC)(COC(=O)C=C)COC(=O)C=C`, for which the compound was called inactive in assay [1] and in [4]. Besides, the max response in assay [7] was 23.9%; in assay [11], -1.24% (inactive); in assay [13] it was -3.3% (inactive); in [17], -14.4% (inactive). Also, the Potency in assay [8] was 44.7 µM (active); in assay [9], 34.4 µM (active); in assay [12], 61.1 µM (active); in assay [18], 50.1 µM (active). In addition, in assay [10], the activation was 9.7% (inactive). Besides, the Potency entry in assay [16] was “inactive”.
With `Brc1ccc(Br)cc1`, the Potency entry in assay [19], in [3], in assay [5], in [6], in assay [12] and in [16] was “inactive” each time. The results for the activation in [20], in assay [15] and in assay [10] were -2.5% (inactive), -8.84% (inactive) and -0.254% (inactive), respectively. The compound was called inactive in [1] and in assay [4]. Moreover, the max response in [2] was -47.9%; in assay [7] it was -5.87%; in assay [8] it was 9.56% (inactive); in assay [11] it was -1.4% (inactive); in assay [18], -8.04% (inactive); in [17], -2.46% (inactive).
As for `CCNS(=O)(=O)C(F)(F)C(F)(F)C(F)(F)C(F)(F)C(F)(F)C(F)(F)C(F)(F)C(F)(F)F`, the Potency entry in assay [19], in assay [3], in [5], in assay [6], in assay [12] and in assay [16] was “inactive” each time. Also, the compound was called inactive in assay [1] and in assay [4]. In addition, the max response in assay [2] is -20.7%; in assay [7], -8.67%; in assay [8], 6.49% (inactive); in assay [13] it was -7.97% (inactive); in [18], -20.2% (inactive); in assay [17] it was 2.04% (inactive). In addition, in assay [14], the activity change % (negative = inhibition) is 23.1% (inactive). Further, the activation in assay [10] was 1.24% (inactive).
Regarding `CCC[CH2][Sn](=[O])[CH2]CCC`, the result in assay [1] and in assay [4] was inactive. The max response in assay [2] is 0.661%; in [7], -4.07%; in [8], -4.87% (inactive); in [11], -3.37% (inactive); in [13], 5.71% (inactive); in assay [18], -6.83% (inactive). Further, the max response in assay [17] was 4.58% (inactive). For the same compound, the Potency result in assay [3], in assay [5], in assay [9] and in [16] was “inactive” in each case. Besides, in assay [14], the activity change % (negative = inhibition) is -7.82% (inactive). The activation in [15] was 2.27% (inactive); in [10], 3.37% (inactive).
